This note sets out measurements from PubChem BioAssay AID1628 (Sanford-Burnham Center for Chemical Genomics, 2009).

In all, about 190,000 compounds went through this assay and about 930 (0.49%) were called active.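 Rule for the calls: active = z-score of insulin promoter reporter brightness in nuclei below -3 at 5 µM, with at least 500 cells counted; inconclusive = wells with under 500 cells, flagged as toxic or sparse; inactive = the rest.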 The list shows a part of the results. Potency and affinity values are given separately.

This test can be described thus: insulin promoter down-regulators in MIN6 cells, imaging, high-content screening, mouse beta cells (AID 1628). To be noted: MIN6 insulin promoter GFP reporter, at 5 µM, stronger effect = lower value.
Consider `CN1c2ccccc2N(C)C1c1c(O)ccc2ccccc12`, for which the z-score was 1 (inactive).

In the case of `Cc1ccc(-c2csc(=Nc3cccnc3)n2CCCn2ccnc2)cc1C`, the z-score is -3.01 (active).

For `CCOC(=O)c1c(C)c(C(=O)NC2CCCCC2)c(C)n1CC`, the z-score was -3.91 (active).

On to `O=C(Nc1ccon1)c1cccc(S(=O)(=O)N2CCCCC2)c1`, for which the z-score was 3.46 (inactive).

As for `COc1cc(C(C(=O)NC(C)(C)C)N(Cc2ccccc2)C(=O)c2cnccn2)cc(OC)c1OC` (configuration not stated), the z-score is -0.06 (inactive).

Turning to `CN1CC=C2C(C#N)=C(N)C(C#N)(C#N)C(c3cccc(Cl)c3Cl)C2C1` (configuration not stated), the z-score is 14.1 (inactive).

With `Cc1cccc(NC(=O)COc2cccc3c2CCN(Cc2ccccc2)C3=O)c1C`, the z-score is -3.66 (active).

Regarding `OC(COc1ccc2c(c1)CCC2)Cn1cnc2ccccc21` (configuration not stated), the z-score was -4.14 (active).

Consider `COc1ccc(C2C=C(c3cccs3)Nc3nc(CCCO)nn32)cc1` (configuration not stated), for which the z-score was 5.85 (inactive).

As to `CCOc1ccc(NS(=O)(=O)c2ccc(NS(=O)(=O)c3ccccc3)cc2)cc1`, the z-score is 7.53 (inactive).

As to `CCNC(=S)N/N=C/c1ccc(-c2ccccc2)o1`, the z-score was -3.35 (active).

For the compound `COc1ccc(-c2nnc3sc(C(C)N4C(=O)c5ccccc5C4=O)nn23)cc1` (configuration not stated), the z-score is 1.87 (inactive).

For the compound `COc1ccc(-c2cnn3c4c(c(C)nc23)CCN4C2CCCC2)cc1OC`, the z-score was -4.71 (active).

Take `Oc1ccc(/C=N/Nc2nc(-c3ccccc3F)nc3ccccc23)c(O)c1`: the z-score was 3.69 (inactive).

In the case of `Cc1[nH]ccc(=O)c1OCc1c(Cl)cccc1Cl`, the z-score was -6.12 (active).

Turning to `CC1=CN2C(=N)/C(=C/c3ccc([N+](=O)[O-])o3)C(=O)N=C2S1`, the z-score is 8.52 (inactive).

`c1cncc(-c2nn[nH]n2)c1`: the z-score was -1.32 (inactive).

With `CCOc1cc2[nH]c(=O)n(Cc3ccc(C(=O)NCCOC)cc3)c(=O)c2cc1OCC`, the z-score was 1.15 (inactive).

In the case of `CCOc1ccc(-n2c(=O)c3c4c(sc3n(CC(=O)NCC3CCCO3)c2=O)CCC4)cc1` (configuration not stated), the z-score was 1.12 (inactive).

For the compound `CCOc1ccc(OCCCCn2ccnc2)cc1`, the z-score is 3.52 (inactive).

For `CCN(CC)c1ccc(/C=C(\C#N)c2nc(-c3cccs3)c(NC(C)=O)s2)cc1`, the z-score is 16.9 (inactive).

For the compound `COc1ccccc1NC(=O)c1ccc(-c2ccccc2[N+](=O)[O-])o1`, the z-score was 1.05 (inactive).

For the compound `CC(=O)N1CCN(Cc2nc3cc(NC(=O)c4ccccc4)ccc3n2C)CC1`, the z-score was 3.37 (inactive).

Consider `COc1ccccc1N1CCN(Cc2nc(N)nc(Nc3ccccc3)n2)CC1`, for which the z-score was -3.17 (active).

Consider `COc1ccc(C(=O)/C=C/c2ccccc2)c(O)c1`, for which the z-score is -0.73 (inactive).

As to `CCOCCCNc1nc2c(C)cccn2c(=O)c1/C=C1\SC(=S)N(C(C)CC)C1=O` (configuration not stated), the z-score is 17.6 (inactive).

Turning to `COc1ccc2c(c1)sc1nc(-c3ccccc3)cn12`, the z-score was -7.22 (active).

On to `CCN(C(=S)Nc1cccnc1)c1cccc2ccccc12`, for which the z-score was -3.01 (active).

In the case of `O=C(O)C1CCN(C(=O)OCc2ccccc2)CC1`, the z-score is -4.9 (active).

For `O=C(COc1ccc2ccccc2c1Br)Nc1ncn[nH]1`, the z-score is 1.51 (inactive).

On to `O=c1c2ccccc2nc(-c2ccco2)n1/N=C/c1ccco1`, for which the z-score was 2.3 (inactive).

Regarding `O=C(/C=C/c1ccco1)Oc1cc(Br)cc(/C=N/NC(=O)c2ccccc2O)c1`, the z-score was -4.99 (active).

On to `N=c1c2c(n(Cc3ccc([N+](=O)[O-])cc3)c3c1CCC3)CCCC2`, for which the z-score was -3.48 (active).

For `O=[N+]([O-])c1ccc(N(c2ccccc2)c2ccccc2)cc1`, the z-score was 3.11 (inactive).

`COC(=O)c1c(NC(=O)CC2Nc3cc(C)c(C)cc3NC2=O)sc(C)c1C` (configuration not stated): the z-score is 6.44 (inactive).

For `CN(C)c1ccc(/C=C2\SC(=O)N(CC(O)Cn3c4ccccc4c4ccccc43)C2=O)cc1` (configuration not stated), the z-score is 3.6 (inactive).

As for `CCOC(=O)N1CCN(C(=O)NC2CCCCC2)CC1`, the z-score is 3.74 (inactive).

Turning to `COC(=O)c1cccc(N2C(=O)c3cccnc3C2=O)c1`, the z-score was 0.1 (inactive).

Turning to `CC1CN(S(=O)(=O)c2ccc(C(=O)Nc3sc4c(c3C(N)=O)CCN(C)C4)cc2)CC(C)O1` (configuration not stated), the z-score is 11 (inactive).

As to `N#Cc1cc([N+](=O)[O-])ccc1N1CCCC1`, the z-score is -5.65 (active).

For `COc1ccc2c(n1)Sc1nc3ccccc3nc1N2`, the z-score was 9.57 (inactive).

As for `NS(=O)(=O)c1ccc(NC=C2C(=O)OC3(CCCCC3)OC2=O)cc1`, the z-score is 3.78 (inactive).

As for `C#CCn1c(=NC(=O)c2sc3ccccc3c2Cl)sc2cc(S(N)(=O)=O)ccc21`, the z-score is -3.78 (active).

`Clc1ccc(CSc2nnc(/C=C/c3ccccc3)o2)cc1`: the z-score is -4.41 (active).

Consider `c1ccc2c(c1)[nH]c1c(NCC3CCCO3)ncnc12` (configuration not stated), for which the z-score is -3.45 (active).

Turning to `CCOC(=O)C1=C(c2ccccc2)NC(N)=NC1c1ccc(OCc2ccc(Cl)cc2)c(OC)c1` (configuration not stated), the z-score is -3.43 (active).

In the case of `O=C(CN1CCOCC1)Nc1nc(-c2ccc3c(c2)CCN3S(=O)(=O)c2ccccc2)cs1`, the z-score is -3.24 (active).

For `CC(C)/C=C1\CC/C(=C\c2ccc(N(C)C)cc2)C1=O`, the z-score is 3.08 (inactive).

Take `COc1ccc(OC)c(C2C3CN(C(C)C)CC=C3C(C#N)=C(N)C2(C#N)C#N)c1` (configuration not stated): the z-score is 17.1 (inactive).

As for `CC(C)SC1=NC(C)(C)C=C(/C=C/c2ccc(Cl)cc2Cl)N1`, the z-score is 3.58 (inactive).

As for `COc1ccc2c(c1)C(C)=CC(C)(C)N2C(=O)CNCc1ccc2c(c1)OCO2`, the z-score was -4.43 (active).

As to `COc1ccc(Nc2c(-c3ccco3)nc3ccc(C)cn23)cc1`, the z-score is 5.18 (inactive).

For `CN(C)C(=O)C12CCC(C)(c3nc4ccccc4nc31)C2(C)C` (configuration not stated), the z-score is 3.42 (inactive).

For the compound `CCN(C(=S)NCCOC)c1cccc2ccccc12`, the z-score is -3.13 (active).

Consider `Cc1ccc(-c2nc(C#N)c(NCCN3CCCCC3)o2)cc1`, for which the z-score was -3.25 (active).

In the case of `C=C(C)Cn1c(=S)[nH]c2ccccc2c1=O`, the z-score is -6.61 (active).

In the case of `COC(=O)c1ccc(Cl)c(-c2ccc(/C=N/NC(=O)Nc3ccccc3)o2)c1`, the z-score was -3.3 (active).

On to `COC(=O)N/N=C\c1cc2c(cc1Br)OCO2`, for which the z-score is 0.97 (inactive).

With `Cc1ccc(/C=N/Nc2ccc3ccccc3n2)o1`, the z-score is -3.22 (active).

With `COc1cc(NC(=O)c2ccccc2)c(OC)cc1NC(=O)CN1CCOCC1`, the z-score was -3.01 (active).

As for `C=CCC(c1ccccc1)N(C(C)=O)c1ccco1` (configuration not stated), the z-score was 3.62 (inactive).

On to `CCOC(=O)c1ccc(NC(=O)COc2ccc(S(=O)(=O)NC(C)CC)cc2)cc1` (configuration not stated), for which the z-score is 3.08 (inactive).
